Rows were chosen to be rich in hits. Some 11% of all compounds tested hit in one or more screens of this group.
G9a inh = inhibitors of human histone lysine methyltransferase G9a | Q96KQ7 | 350,000 tested, 8.8% active | AID 504332 | Potency, µM (doses to about 102 µM), without a hit: at the highest dose activity, negative = inhibition, usual class: inhibitors | G9a H3K9 monomethylation, AlphaScreen, 2 h; further: potency means the concentration at half of the fitted maximal effect; nearly all actives have a fitted effect of over 75% in size
Target sequence (Q96KQ7 913-1193 limits assumed): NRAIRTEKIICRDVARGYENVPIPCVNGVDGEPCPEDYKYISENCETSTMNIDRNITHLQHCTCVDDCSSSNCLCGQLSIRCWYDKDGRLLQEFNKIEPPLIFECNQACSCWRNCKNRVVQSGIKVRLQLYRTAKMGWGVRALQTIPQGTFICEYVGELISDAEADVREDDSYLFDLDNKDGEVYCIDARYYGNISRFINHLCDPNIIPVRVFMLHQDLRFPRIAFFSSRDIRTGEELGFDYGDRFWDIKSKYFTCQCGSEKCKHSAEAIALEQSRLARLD
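Quantitative HTS format: methyltransferase activity on a biotin-tagged H3K9 peptide is measured by AlphaScreen, using a rabbit anti-monomethyl-H3K9 antibody with streptavidin donor and anti-IgG acceptor beads. Final levels are 20 nM enzyme, 500 nM peptide, 20 uM SAM; 2 h RT.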
Tau fluor cs = counter-screen for tau fibril formation inhibitors. tau K18 P301L Alexa594 fluorescence, heparin fibrillization. AID 1463. 280,000 tested, 0.93% active. Potency, µM (top dose mostly 57.7 µM), for inactives: at the top dose activity change, negative = decrease; further: potency means the concentration at half of the fitted maximal effect; nearly all actives have a fitted effect of over 55% in size
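Human tau K18 P301L (15 uM unlabeled, 0.24 uM Alexa 594-labeled) in 100 mM sodium acetate pH 7 with 20 uM heparin, 6 hr at 37 C. ThT 30 uM added, 1 hr ambient; Alexa 594 FP and total fluorescence read at 555/632 nm.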
Sfp PPTase inh = Sfp phosphopantetheinyl transferase inhibition; Potency, µM, for the others: largest response in the series, negative = inhibition, most hits filed as inhibitors; 310,000 tested, 3.5% active; Q9F4F7; Biochemical Sfp PPTase activity, qHTS;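 further: the enzyme is Sfp with the accession as filed and its product quenches rhodamine fluorescence; potency means the concentration at half of the fitted maximal effect; 0% = enzyme reaction without inhibitor and -100% = no enzyme wells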
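Fluorescence-quenching assay with 15 nM Sfp, 5 uM rhodamine-CoA and 12.5 uM BHQ-2-labelled ybbR peptide in pH 7.6 Hepes/MgCl2 buffer. Enzyme was pre-incubated with compound for 15 min at room temperature. Rate was taken from the 30-min fluorescence change (525/598 nm).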
Coupling enz = inhibits coupling enzyme system, counter-screen for aldolase hits | coupling enzyme system counterscreen, AmpLite Red fluorescence | activity change, negative = inhibition, % at 58.2 µM, hits read low | 290,000 tested, 0.67% active; in the data active means activity change below about -30%
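Coupling enzymes only (glyceraldehyde-3-phosphate) + compound, at 57.5 uM final, 10 min RT; add substrate/coupling/AmpLite Red mix, 20 min RT; fluorescence ex 525/em 598 nm. Actives flag coupling-system interference.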
Tau fibril FP = inhibitors of human tau fibril formation; 280,000 tested, 0.39% active; P10636; Potency, µM (titrated, usually from 57.7 µM), for the others: at the top dose activity, negative = inhibition, usual class: inhibitors; K18 P301L tau heparin fibrillization, Alexa594 FP, 6 h; further: potency means the concentration at half of the fitted maximal effect; nearly all actives have a fitted effect of over 55% in size
Target sequence (P10636 561-689 P618L limits assumed): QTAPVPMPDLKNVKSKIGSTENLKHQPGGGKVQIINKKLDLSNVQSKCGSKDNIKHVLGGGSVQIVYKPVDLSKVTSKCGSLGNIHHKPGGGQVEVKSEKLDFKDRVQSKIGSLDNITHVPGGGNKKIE
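FP of Alexa 594-tau after heparin (20 uM) induction. Substrate: human K18 P301L, 15 uM unlabeled, 0.24 uM labeled. Buffer 100 mM sodium acetate pH 7. 6 hr, 37 C.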
Tau fibril ThT = blocks human tau fibril formation measured by thioflavin T; Potency, µM (doses to about 57.4 µM), for inactives: top-dose activity, negative = inhibition, hits mostly inhibitors; P10636; 270,000 tested, 2.1% active; recombinant tau K18 P301L (four-repeat tau fragment), heparin-induced fibrillization, ThT fluorescence; further: potency means the concentration at half of the fitted maximal effect; nearly all actives have a fitted effect of over 55% in size
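Aggregation was driven by heparin (20 uM final) acting on recombinant tau […] bearing P301L in 100 mM sodium acetate pH 7; fibrils were detected with Thioflavin T.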
* = called active by the depositor; u = inconclusive; x = no result given; [ ] = another dose, or the depositor's remark. Unless noted, the call rests on the fitted dose curve; in most records, active means well fitted curve in the direction sought with a large enough effect; inconclusive means small, poorly fitted or top-dose-only effect, or another doubt; inactive means no such curve, though single readings can be large; an effect the other way counts as inactive or inconclusive. Unless noted, on the % scale 0 is the no-effect control and ±100 the full control effect.

SMILES	G9a inh	Tau fluor cs	Sfp PPTase inh	Coupling enz	Tau fibril FP	Tau fibril ThT
Oc1cccc2c(NC(=S)Nc3ccc(SC(F)F)cc3)cccc12	40µM*	11µM*[quencher]	u	-43*	u	10µM*
O=[N+]([O-])c1ccccc1N/N=C/c1ccc2c(c1)OCO2	u	-28%	19%	-2	4%	u
CC1CCc2c(cc(-c3ccccc3)n2-c2ccc(C(=O)NC(C)C)cc2)C1 (stereo not drawn)	1%[59 µM]	u	x	x	11µM*	u
COc1ccccc1C1CCN(c2cc(O)ccc2[N+](=O)[O-])CC1	x	u	4%	-1	u	20µM*
Cc1cc(C)c(OCC(=O)Nc2nc(-c3ccccn3)cs2)c(C)c1	45µM*	-26%	-3%	-7	-14%	u
COc1cc(C(=S)N2CCCC2)ccc1OCC(N)=O	-14%	x	2%	0	x	x
COc1ccc(NC2CC(=O)N(c3ccc(C(=O)O)cc3)C2=O)cc1 (stereo not drawn)	50µM*	-2%	14%	2	1%	u
O=C(CCCN1C(=O)/C(=C/c2ccccc2)SC1=S)Nc1ccccc1O	-45%	u	22%	-1	-16%	-14%
CCN1C(=O)C(C(=O)c2ccccc2)SC1=S (stereo not drawn)	22µM*	-4%	20µM*	5	1%	-19%
C[C@@H]1NC(=O)[C@H](CCCN=C(N)N)NC(=O)c2cc([N+](=O)[O-])cc(I)c2OCC[C@@H](C(=O)NC(CC(=O)O)C(N)=O)NC1=O (stereo partly drawn)	40µM*	-12%	-12%	1	2%	-17%
Cc1cc(C2N=C(N)Nc3nc4ccccc4n32)c(C)n1-c1ccccc1Cl (stereo not drawn)	u	7%	2.8µM*	-5	-3%	-2%
COc1ccc(S(=O)(=O)n2oc(=O)cc2-c2ccccc2)cc1	40µM*	-13%	2%	1	6%	-18%
Fc1ccc(N=C2NN=C(c3cc(F)ccc3F)CS2)cc1	-11%[59 µM]	u	-9%	0	u	13µM*
O=C(CCS(=O)(=O)c1cccc2nsnc12)Nc1ccc(F)cc1	10µM*	-14%	x	x	-7%	u
Cc1ccc(S(=O)(=O)NCC(c2ccc(N(C)C)cc2)N2CCc3ccccc32)cc1 (stereo not drawn)	11µM*	u	x	x	2%	u
COc1cccc(CC2(CO)CCCN(Cc3ccc(-c4ccco4)cc3)C2)c1 (stereo not drawn)	40µM*	-9%	-22%	2	-5%	-18%
CCn1c(COc2ccc3c(c2)OCO3)nnc1SCC(=O)c1ccc(Cl)cc1	50µM*	-11%	3%	1	1%	-14%
CCOc1ccc(-n2c(Cc3cc(=O)[nH]c(=O)[nH]3)nnc2SCc2cccnc2)cc1	56µM*	0%	13%	6	5%	2%
Cc1ccc(C)c(N2CCN(C(=O)C3CCC(CNS(=O)(=O)c4ccc(Br)s4)CC3)CC2)c1 (stereo not drawn)	4%[59 µM]	-2%	x	x	-8%	-8%
CCOC(=O)C1=C(C)NC(SCC(=O)OC)=C(C#N)C1c1ccc(C(=O)OC)cc1 (stereo not drawn)	u	-17%	56µM*	0	8%	-6%
O=C([C@H](Cc1ccccc1)N1C(=O)c2ccccc2C1=O)N1CCOCC1	14%	x	-11%	1	x	x
Cc1cccc(NC(=O)CCc2nc3sc4c(c3c(=O)[nH]2)CCCC4)c1	2%[59 µM]	x	x	x	x	x
CSCC[C@H](N)C(=O)N1CCC(C(=O)N[C@H](C(=O)NCc2ccccc2F)C(C)C)CC1	x	x	-1%	0	x	x
Cc1cc(C)c2sc(N(CCCN(C)C)C(=O)COc3ccc(Cl)cc3)nc2c1	-46%	u	-38%	-3	-13%	-11%
COc1ccc(Cn2ccc3nc(C)c(C(=O)N4CCN(c5cccc(OC)c5)CC4)cc3c2=O)cc1	11%[59 µM]	-9%	x	x	7%	u
SMILES	G9a inh	Tau fluor cs	Sfp PPTase inh	Coupling enz	Tau fibril FP	Tau fibril ThT
COc1cc(/C=C2/NC(=O)N(Cc3ccccc3F)C2=O)cc(OC)c1O	35µM*	u	-14%	-8	4%	u
Cc1sc2ncn(CC(=O)NCc3ccco3)c(=O)c2c1-c1ccc(F)cc1	u	-12%	18µM*	0	0%	u
CCOCCCn1c(SCC(=O)Nc2ccc(F)cc2)nc2c(sc3ccccc32)c1=O	7%[59 µM]	u	x	x	-19%	-13%
N#C/C(=C\c1c(F)cccc1Cl)C(=O)NC1CC1	45%	x	4%	x	x	x
CN(C)C(=O)c1ccc(Nc2ncnc3sc4c(c23)CCCCC4)cc1	1%	x	17%	2	x	x
O=C(CN1CCCc2ccccc21)NCc1ccccc1Cl	45µM*	-23%	0%	-1	u	-12%
CN(Cc1cccnc1)C(=O)CC1C(=O)NCCN1Cc1ccc(-c2ccccc2)cc1 (stereo not drawn)	50µM*	4%	-9%	-1	0%	-1%
O=C(CSc1ncccc1-c1nc2ccccc2[nH]1)N1CCN(c2ccccc2F)CC1	-45%	u	5%	-2	1%	u
Cc1ccc2c(c1)cc1c(=O)n(CC(=O)NCCN3CCCC3)nc(C)n12	x	x	2%	x	x	x
COc1ccccc1NC(=O)CSc1nccn1Cc1ccccc1	-7%	x	15%	0	x	x
CC(C)Cn1nc(C(=O)Nc2cccc(C(=O)NC3CC3)c2)c2ccccc2c1=O	9%[2.33 µM]	x	x	x	x	x
COc1ccc(N2CCN(C(c3ccccc3)c3nnc(-c4ccccc4Cl)o3)CC2)cc1 (stereo not drawn)	13µM*	u	x	x	15%	-16%
Cc1cc(C)c2nc(NNC(=O)c3ccc(S(=O)(=O)N4CCCCC4)cc3)sc2c1	25µM*	u	u	2	u	22µM*
COc1ccc(-n2c(Cc3cc(=O)[nH]c(=O)[nH]3)nnc2SCC(=O)N2CCC(C)CC2)cc1	u	-5%	-10%	1	2%	-15%
CN1CCc2c(sc3c2C(=O)NC(c2ccccn2)N3)C1 (stereo not drawn)	25µM*	25%	16µM*	-62*	u	-16%
CN(C)c1ccc(/C=C2\CCC/C(=C\c3ccccc3)C2=O)cc1	3.5µM*	u	u	1	-2%	2µM*
CCN1CCS/C1=C/C=C/C1=[N+](CC)CCS1	50µM*	12%	4%	0	0%	u
CN1CCN(S(=O)(=O)c2cccc(C(=O)Nc3cc(C(F)(F)F)ccc3N3CCCC3)c2)CC1	50µM*	x	x	x	x	x
O=c1c2cc(O)c(O)cc2oc2cc(O)c(C3OC(CO)C(O)C(O)C3O)c(O)c12 (stereo not drawn)	2.8µM*	-11%	-61%	0	0%	-5%
CCCCC(=O)NC(=S)NNC(=O)CC#N	u	-9%	10µM*	0	1%	-14%
COc1cccc(CN2CC(C(=O)NCc3ccc(Cl)s3)CCC2=O)c1 (stereo not drawn)	7%[12.7 µM]	x	10%	0	x	x
CCOC(=O)Cc1csc(NC(=O)c2ccc3ncsc3c2)n1	22%	x	8%	x	x	x
Cc1cccc2cc(CN(C(=O)c3cccc(Cl)c3)c3ccccc3)c(=O)[nH]c12	-4%[59 µM]	2%	x	x	-9%	13%
N=c1c(-c2nc3ccccc3[nH]2)cc(C(=O)c2ccco2)nn1-c1ccccc1	13%	u	0%	-4	10%	16µM*
O=C1N/C(=C/c2cccn2-c2ccc(F)cc2)C(=O)N1Cc1ccccc1	-30%[59 µM]	-18%	-8%	-3	8%	-7%

Compound activity (PubChem BioAssay)
